{
  "source": "PubChem BioAssay (Tox21)",
  "note": "Where “and” joins values, the source holds several entries; their conditions need not be identical. Identical values can stand only once. Inconclusive results are not listed. Calls of active or inactive are those of the source. The call rests on the fitted dose curve; in most records, active means well fitted cell-killing curve with a large enough effect in the repeat runs; inconclusive means weak or mixed curves, or effect the other way; inactive means no such curve, though single readings can be large or run the other way. On the % scale 0 is the no-effect control and ±100 the full control effect; potency means the concentration at half of the fitted maximal effect.",
  "data": [
    {"assay": "qHTS assay to identify small molecule antagonists of the progesterone receptor (PR) signaling pathway - cell viability counter screen (AID 1346798); further: nearly all actives have a fitted effect of over 50% in size", "settings": "PR-UAS-bla HEK293T viability, CellTiter-Glo luminescence, 16 h; series mostly up to 92.4 µM; activity change, negative = cytotoxicity: at the top concentration", "source_text": "National Center for Advancing Translational Sciences [NCATS]\nNIH Chemical Genomics Center [NCGC]\nU.S. Environmental Protection Agency [EPA]\nNational Institutes of Environmental Health Sciences [NIEHS]\nNational Toxicology Program [NTP]\nU.S. Food and Drug Administration [FDA]\nProgesterone receptor (PR), a nuclear hormone receptor, plays an important role in development, metabolic homeostasis and reproduction. It is activated by the steroid hormone progesterone. Endocrine disrupting chemicals (EDCs) and their interactions with steroid hormone receptors like PR causes disruption of normal endocrine function. To identify the compounds that inhibit PR signaling, a PR-UAS-bla GripTite cell line i.e. PR-UAS-bla HEK293T (Invitrogen, Carlsbad, CA, USA) containing a beta-lactamase reporter gene under the control of an UAS response element was used to screen Tox21 10K compound library. The cytotoxicity of the Tox21 compound library against the PR-bla cell line was tested in parallel by measuring the cell viability using CellTiter-Glo assay in the same wells.\nTox21 Assay Protocol Summary:\nPR-UAS-bla HEK293T cells were dispensed at 3,000 cells/4 uL of assay medium containing 2% charcoal stripped FBS per well into black wall/clear-bottom 1536-well plates using a Multidrop Combi (ThermoFisher Scientific, Waltham, MA) dispenser. After the assay plates were incubated at a 37C and 5% CO2 for 4 hr, 23 nL of compounds dissolved in DMSO, positive controls or DMSO only was transferred to the assay plate by a Pintool station (Kalypsys, San Diego, CA), followed by addition of 1 uL of R5020 in assay medium using a Flying Reagent Dispenser (FRD, Aurora Discovery, San Diego, CA). The plates were incubated at 37C and 5% CO2 for 16 hr. Then 1 uL of LiveBLAzer B/G FRET substrate was added using a Flying Reagent Dispenser, the plates were incubated at room temperature for 2 hours, and fluorescence intensity was measured by an Envision plate reader (PerkinElmer, Shelton, CT). For cell viability readout that measures cytotoxicity, 4 uL/well of CellTiter-Glo reagent was added into the assay plates using a FRD. After 30 min incubation at room temperature, the luminescence intensity in the plates was measured using a ViewLux (PerkinElmer) plate reader.", "values": [
      {"smiles": "OCCCc1cccnc1", "activity change, negative = cytotoxicity": "0.0182% (inactive)"},
      {"smiles": "CCOC(=O)CN", "activity change, negative = cytotoxicity": "-4.03% (inactive)"},
      {"smiles": "CCC(C)(C)c1cc(O)c(C(C)(C)CC)cc1O", "activity change, negative = cytotoxicity": "18.4% (inactive)"},
      {"smiles": "CN1[C@@H]2CC[C@@H]1CC(OC(=O)C(CO)c1ccccc1)C2", "note": "(stereo not given in full)", "activity change, negative = cytotoxicity": "-13.5% [at 42.5 µM] (inactive)"},
      {"smiles": "COc1ccc2sc(C(=O)Nc3nnn[nH]3)c(OC(C)C)c2c1", "activity change, negative = cytotoxicity": "-2.56% (inactive)"},
      {"smiles": "O=S(=O)(O)CCCN1CCOCC1", "activity change, negative = cytotoxicity": "-3.84% (inactive)"},
      {"smiles": "CC(C)(C)c1cc(CCC(=O)NCCCCCCNC(=O)CCc2cc(C(C)(C)C)c(O)c(C(C)(C)C)c2)cc(C(C)(C)C)c1O", "activity change, negative = cytotoxicity": "5.59% (inactive)"},
      {"smiles": "CCCC(CC)CCCCCCCN", "note": "(stereo not given)", "activity change, negative = cytotoxicity": "-26.4% (inactive)"},
      {"smiles": "CCOCOCC", "activity change, negative = cytotoxicity": "4.32% (inactive)"},
      {"smiles": "CO[Si](CCC1CCC2OC2C1)(OC)OC", "note": "(stereo not given)", "activity change, negative = cytotoxicity": "-4.59% (inactive)"},
      {"smiles": "CC(=O)C=O", "activity change, negative = cytotoxicity": "3.97% (inactive)"},
      {"smiles": "C=CC(=C)CC/C=C(\\C)CCC=C(C)C", "activity change, negative = cytotoxicity": "-3.03% [at 18.9 µM] (inactive)"},
      {"smiles": "C/C=C/C(=O)C1=C(C)CCCC1(C)C", "activity change, negative = cytotoxicity": "-24.7% (inactive)"},
      {"smiles": "Cn1cnc2ncnc(N)c21", "activity change, negative = cytotoxicity": "-0.619% [at 42.5 µM] (inactive)"},
      {"smiles": "Cc1cnccn1", "activity change, negative = cytotoxicity": "-4.54% (inactive)"},
      {"smiles": "CC1(C)COCN1", "activity change, negative = cytotoxicity": "-10.6% (inactive)"},
      {"smiles": "CCCCCCCOC(=O)c1ccccc1C(=O)OCCCCCCC", "activity change, negative = cytotoxicity": "-6.37% (inactive)"},
      {"smiles": "OCCCCl", "activity change, negative = cytotoxicity": "18.5% (inactive)"},
      {"smiles": "CC(C)CCOCCC(C)C", "activity change, negative = cytotoxicity": "13% (inactive)"},
      {"smiles": "c1cc[nH]c1", "activity change, negative = cytotoxicity": "-0.747% (inactive)"},
      {"smiles": "CCN(CC)c1cccc(C)c1", "activity change, negative = cytotoxicity": "6.66% (inactive)"},
      {"smiles": "CCCCCCCC(=O)OCC", "activity change, negative = cytotoxicity": "-5.92% (inactive)"},
      {"smiles": "C=C(c1ccc(C(=O)O)cc1)c1cc2c(cc1C)C(C)(C)CCC2(C)C", "Potency": "54.5 µM (active)"},
      {"smiles": "CCc1c(Br)c(Br)c(Br)c(Br)c1Br", "activity change, negative = cytotoxicity": "-11.9% (inactive)"},
      {"smiles": "C/C=C/CO", "activity change, negative = cytotoxicity": "-0.587% (inactive)"},
      {"smiles": "Clc1ccc(C(c2ccccc2Cl)C(Cl)Cl)cc1", "note": "(stereo not given)", "Potency": "inactive"},
      {"smiles": "C[C@H]1O[C@@H](O[C@H]2[C@@H](O)C[C@H](O[C@H]3[C@@H](O)C[C@H](O[C@H]4CC[C@@]5(C)[C@H](CC[C@@H]6[C@@H]5C[C@@H](O)[C@]5(C)[C@@H](C7=CC(=O)OC7)CC[C@]65O)C4)O[C@@H]3C)O[C@@H]2C)C[C@H](O)[C@@H]1O", "Potency": "86.4 nM (active) and 121 nM (active)"},
      {"smiles": "Cc1cccc(C)c1NC(=O)CN1CCN(CCCC(c2ccc(F)cc2)c2ccc(F)cc2)CC1", "Potency": "29.8 µM (active)"},
      {"smiles": "CN1CCN(C2Cc3ccccc3Sc3ccc(Cl)cc32)CC1", "note": "(stereo not given)", "Potency": "29.8 µM (active)"},
      {"smiles": "CCC1CCCCC1", "activity change, negative = cytotoxicity": "-9.5% (inactive)"},
      {"smiles": "C/C=C/c1ccc(OC)c(OC)c1", "activity change, negative = cytotoxicity": "19.9% (inactive)"},
      {"smiles": "CC1CCCCN1CCCOC(=O)c1ccc(OC2CCCCC2)cc1", "note": "(stereo not given)", "activity change, negative = cytotoxicity": "9.31% [at 42.5 µM] (inactive)"},
      {"smiles": "CC(CN(C)C)CN1c2ccccc2CCc2ccccc21", "note": "(stereo not given)", "Potency": "21.1 µM (active)"},
      {"smiles": "O=C1C=CC(=O)N1c1ccccc1", "Potency": "68.6 µM (active)"},
      {"smiles": "CCOC(=O)N1CCC(=C2c3ccc(Cl)cc3CCc3cccnc32)CC1", "Potency": "61.1 µM (active)"},
      {"smiles": "Clc1ccc(C(Cn2ccnc2)OCc2ccsc2Cl)c(Cl)c1", "note": "(stereo not given)", "Potency": "6.68 µM (active)"},
      {"smiles": "CCCSS/C(CCO)=C(\\C)N(C=O)Cc1cnc(C)nc1N", "activity change, negative = cytotoxicity": "-10.8% [at 42.5 µM] (inactive)"},
      {"smiles": "C/C=C/C=N/NC(=O)c1ccncc1", "activity change, negative = cytotoxicity": "-4.2% [at 42.5 µM] (inactive)"},
      {"smiles": "CC1=C(/C=C/C(C)=C/C=C/C(C)=C\\C=O)C(C)(C)CCC1", "activity change, negative = cytotoxicity": "8.51% (inactive)"},
      {"smiles": "CC1(C)C(=O)N(Br)C(=O)N1Br", "activity change, negative = cytotoxicity": "10.3% (inactive)"}
    ]}
  ]
}
